Measured values from PubChem BioAssay (NCI).
The panel holds about 83,000 compounds, 20% with a hit somewhere; the sample as a whole holds those more often.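 Assay: single dose, 48 h. Readout: percent growth (0 = no net growth; negative = cell death). Active: <10.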 A number with no mark means an inactive call. Calls of active or inactive are those of the source.

tested on: MDA-MB-468 breast; assay: NCI-60 one-dose screen, 48 h (100 = growth as untreated, 0 = no growth, -100 = all killed); conditions: 10 µM unless noted

**Q.** For `CCN(c1cc(-c2ccc(CN3CCC(/C=C/S(=O)(=O)c4ccccc4)CC3)cc2)cc(C(=O)NCc2c(C)cc(C)[nH]c2=O)c1C)C1CCOCC1`, which growth is on record?
**A.** 55.9%

**Q.** For `c1ccc(-c2nn(-c3ccccc3)[n+](-c3cccc4ccccc34)n2)cc1`, which growth is on record?
**A.** -20.4% (active)

**Q.** For `CN(Cc1ccccc1)c1nc(Cl)c(C2CC(c3ccccc3)=NN2c2ccccc2)s1` (stereo not given), which growth is on record?
**A.** 98.7%

**Q.** With `CCN(CC)CCCNCc1cc(-c2ccccc2)nc2ccccc12` as the compound, how does the growth read?
**A.** 91.5%

**Q.** With `Cn1cc(-c2nnc(N)nc2-c2cn(C)c3ccc(F)cc23)c2cc(F)ccc21` as the compound, how does the growth read?
**A.** 99.8%

**Q.** `O=C1c2ccccc2C(=O)c2c(N=Nc3sc(=O)[nH]c3S)cccc21` was tested. Which growth did it give?
**A.** 104%

**Q.** How did the growth turn out when `C#Cc1cccc(Nc2ncnc3cc(OC)c(OCCCCCCC(=O)NO)cc23)c1` was run?
**A.** -44.4% (active)

**Q.** `O=[N+]([O-])c1ccc(Sc2nc(Cl)nc(NC3CCCC3)n2)cc1` was tested. Which growth did it give?
**A.** -46.5% [100 µM] (active)

**Q.** How did the growth turn out when `CCOc1ccc(N(C)c2ccc(/C=C/C3=[N+](C)c4ccccc4C3(C)C)cc2)cc1` was run?
**A.** 6.26% (active)

**Q.** With `CCCCCCCCCCCCCCCCCC1=NCCN1CS(=O)(=O)O` as the compound, how does the growth read?
**A.** 99.2%

**Q.** Which growth does the source give for `O=C(N/N=C/c1cccc(O)c1)c1ccccc1Nc1cccc(C(F)(F)F)c1` here?
**A.** 27%

**Q.** `COc1c(Br)cc(C(c2cc(Br)c(OC)c(Br)c2)c2ccccc2C(=O)O)cc1Br` was tested. Which growth did it give?
**A.** 100%

**Q.** Which growth does the source give for `Cc1oc2c(Cc3ccc(NC(=O)c4ccc(Cl)cc4)cc3)ncnc2c1C(=O)NO` here?
**A.** 92.1%

**Q.** Which growth does the source give for `CN(C)c1nc(-c2cccs2)n2nc(-c3ccco3)cc2n1` here?
**A.** 7.52% (active)

**Q.** Which growth does the source give for `Cc1ccc(CNc2ccc3nc(CCC4CCCCC4)[nH]c3c2)cc1` here?
**A.** -13.2% (active)

**Q.** With `N=c1c2cc(-c3ccccc3)oc2ncn1/N=C/c1ccccc1` as the compound, how does the growth read?
**A.** 53.7%

**Q.** How did the growth turn out when `Nc1ccc(-n2c(=O)oc3ccc(Cl)cc3c2=O)c(Cl)c1` was run?
**A.** -6.87% (active)

**Q.** How did the growth turn out when `CS(=O)(=O)Nc1cc(-c2cc3ncc(C#N)c(Nc4ccc(Oc5ccccc5)c(Cl)c4)c3s2)cnc1Cl` was run?
**A.** 43.3%

**Q.** With `CCOC(=O)c1cc(C(=O)c2cc(OC)cc(OC)c2)n2ncccc12` as the compound, how does the growth read?
**A.** 26.3%

**Q.** For `Cc1ccc(N(CC(=O)Nc2ccc(S(=O)(=O)NC3CCN(C)CC3)cc2)S(=O)(=O)c2ccc(Cl)cc2)cc1`, which growth is on record?
**A.** 50.3%

**Q.** With `CC/C=C/[C@@H]1C=C[C@@H]2CCC[C@H]2[C@@H]1CC[C@H](O)[C@H](C)N` as the compound, how does the growth read?
**A.** -76.6% (active)

**Q.** How did the growth turn out when `COc1cc(-c2cccc([N+](=O)[O-])c2)c(-c2nc(-c3ccccc3)c(-c3ccccc3)n2C2CC2)cc1OC` was run?
**A.** 49.4%

**Q.** `COc1cc(-c2cc3cnccc3c3nc(N)c4ccncc4c23)cc(OC)c1OC` was tested. Which growth did it give?
**A.** 8.5% (active)

**Q.** `COC(=O)C1CC(=O)N(C(=O)Nc2ccc(Cl)cc2Cl)C1` (stereo not given) was tested. Which growth did it give?
**A.** 97.8%

**Q.** How did the growth turn out when `CC(=O)C1=C(C)NC(SCc2nnc(-c3ccc(C)cc3)o2)=NC1c1ccc(F)cc1` (stereo not given) was run?
**A.** 93.4%

**Q.** For `COc1ccc(NC(=O)c2sc3nc(C)c(C(=O)c4ccccc4)cc3c2N)cc1`, which growth is on record?
**A.** 83.9%

**Q.** `Nc1c(C(=O)c2ccccc2)sc2nc(-c3cccs3)cc(-c3cccs3)c12` was tested. Which growth did it give?
**A.** 30.8%

**Q.** Which growth does the source give for `Oc1[nH]c2ccc(Cl)cc2c1N=Nc1nc(N=Nc2c(O)[nH]c3ccc(Cl)cc23)nc(N2CCCCC2)n1` here?
**A.** 18.1%

**Q.** How did the growth turn out when `C=C1C(=O)O[C@H]2[C@H]1CC/C(CNC(=O)/C=C/c1ccc(Br)cc1)=C\CC[C@@]1(C)O[C@@H]21` was run?
**A.** -58.5% (active)

**Q.** How did the growth turn out when `O=C(O)C(C(=O)O)c1cccc2ccccc12` was run?
**A.** 101%

**Q.** How did the growth turn out when `COc1ccc(NC(=O)c2sc3nc(C)c(C(O)c4ccccc4)cc3c2N)cc1` (stereo not given) was run?
**A.** 14.1%

**Q.** `O=c1c2ccccc2nc(COc2ccccc2)n1/N=C/C=C/c1ccccc1` was tested. Which growth did it give?
**A.** 89.1%

**Q.** For `CCN1CCN(Cc2ccc(NC(=O)Nc3nc4ccc(Oc5ccnc(C(=O)NC)c5)cc4s3)cc2C(F)(F)F)CC1`, which growth is on record?
**A.** -66.3% (active)

**Q.** How did the growth turn out when `O=C(NNc1nc(N2CCCC2)nc(N2CCCC2)n1)c1ccccc1` was run?
**A.** 112%

**Q.** `CC1CC(=O)OC(C)C1` (stereo not given) was tested. Which growth did it give?
**A.** 99.6%

**Q.** Which growth does the source give for `Clc1ccc(N/N=C(\c2ccccc2)c2ccccn2)nc1` here?
**A.** -24.9% (active)

**Q.** For `C=C(C)[C@@H]1CC[C@]2(C(=O)OCCCC[P+](c3ccccc3)(c3ccccc3)c3ccccc3)CC[C@]3(C)[C@H](CC[C@@H]4[C@@]5(C)CC[C@H](OC(=O)C(Cl)Cl)C(C)(C)[C@@H]5CC[C@]43C)[C@@H]12`, which growth is on record?
**A.** -61.7% (active)

**Q.** With `CN1CCN(c2nc(Nc3ccc(O)cc3)nc3ccccc23)CC1` as the compound, how does the growth read?
**A.** 75.2%

**Q.** How did the growth turn out when `CC(=O)O[C@H]1C[C@@H]2C(C)(C)C(=O)CC[C@@]2(C)c2ccc(C(C)C)cc21` was run?
**A.** 105%

**Q.** For `O=C(/C=C/c1ccc(B(O)O)cc1)/C=C/c1ccc(B(O)O)cc1`, which growth is on record?
**A.** 1.24% (active)
